Inconclusive results are not listed. Calls of active or inactive are those of the source. The calls were made as follows: active = hit-call score of the fitted dose curve at least 0.9, where 1 is the maximum; inconclusive = response in the unintended direction; inactive = score below 0.9.
Legend:
[1] = TOX21_p53_BLA_p2_viability: Viability Assessment in the Tox21 HCT-116 p53 Agonism Beta-lactamase Assay, Phase 2 (AID 2283591);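 also: compound exposure lasted 16 h at 37 °C; actives lower the ATP signal meaning cytotoxicity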
Procedure, shortened: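 Cytotoxicity readout: CellTiter-Glo ATP luminescence, 30 min at room temperature, after the beta-lactamase read. Cells were HCT116 exposed 16 h at 37C to compounds pin-transferred at 217-fold dilution from DMSO stocks.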

[2] = target: Cellular tumor antigen p53 (Homo sapiens) (UniProt P04637); assay: TOX21_p53_BLA_p2_ratio: Tox21 HCT-116 p53 Agonism Beta-lactamase Assay, Ratio, Phase 2 (AID 2283592)
Procedure, shortened: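 HCT-116 cells with p53-responsive beta-lactamase reporter, 4000 cells/well, preincubated 5 h, then compound in DMSO (217-fold dilution) for 16 h at 37C. CCF4-AM substrate 2 h at room temperature; 460/530 nm emission ratio fitted upward versus DMSO.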

[3] = TOX21_p53_BLA_p3_viability: Viability Assessment in the Tox21 HCT-116 p53 Agonism Beta-lactamase Assay, Phase 3 (AID 2283593);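 also: cells exposed to compound for 16 h before reading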
Procedure, shortened: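 Cellular ATP was quantified by CellTiter-Glo luminescence, read after 30 min at room temperature. Beforehand, HCT116 cells (4000/well) received compound 5 h post-seeding, 217-fold diluted from DMSO, then incubated 16 h at 37C.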

[4] = target: Cellular tumor antigen p53 (Homo sapiens) (UniProt P04637); assay: TOX21_p53_BLA_p3_ratio: Tox21 HCT-116 p53 Agonism Beta-lactamase Assay, Ratio, Phase 3 (AID 2283596)
Procedure, shortened: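 HCT116 p53-bla cells (4000/well) given compound in DMSO (217-fold dilution) after 5 h, incubated 16 h at 37C. CCF4-AM substrate 2 h at room temperature; 460/530 nm emission ratio, gain fitted against DMSO.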

[5] = TOX21_p53_BLA_p4_viability: Viability Assessment in the Tox21 HCT-116 p53 Agonism Beta-lactamase Assay, Phase 4 (AID 2283597);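 also: hits lower the luminescence signal meaning cytotoxicity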
Procedure, shortened: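 HCT-116 p53-bla cells, 4000/well, dosed after 5 h attachment and incubated 16 h at 37 °C, 5% CO2. Viability from CellTiter-Glo ATP luminescence after 30 min at room temperature, taken after the beta-lactamase read; loss of signal indicates cytotoxicity.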

[6] = target: Cellular tumor antigen p53 (Homo sapiens) (UniProt P04637); assay: TOX21_p53_BLA_p5_ratio: Tox21 HCT-116 p53 Agonism Beta-lactamase Assay, Ratio, Phase 5 (AID 2283599)
Procedure, shortened: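 Beta-lactamase reporter ratio (blue 460 nm over green 530 nm, 405 nm excitation) after 2 h CCF4-AM loading, in HCT-116 cells exposed 16 h at 37 C to compounds pinned at 217-fold dilution. Increases relative to DMSO baseline scored.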

[7] = TOX21_p53_BLA_p5_viability: Viability Assessment in the Tox21 HCT-116 p53 Agonism Beta-lactamase Assay, Phase 5 (AID 2283600)
Procedure, shortened: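 HCT-116 p53 beta-lactamase reporter cells, 4000/well, were exposed to compound (pin transfer, 217-fold dilution) for 16 hours at 37C. Cellular ATP was read by CellTiter-Glo luminescence after 30 min at room temperature.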

[8] = target: Cellular tumor antigen p53 (Homo sapiens) (UniProt P04637); assay: TOX21_p53_BLA_p4_ratio: Tox21 HCT-116 p53 Agonism Beta-lactamase Assay, Ratio, Phase 4 (AID 2283601)
Procedure, shortened: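 Signal is the blue/green (460nm/530nm) ratio of cleaved versus uncleaved CCF4-AM substrate, read after 2 h substrate loading. Cells were HCT116 carrying the p53-responsive beta-lactamase reporter, dosed 16 h at 37C, 5% CO2; CellTiter-Glo measured in parallel.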

Sequence of Cellular tumor antigen p53 (Homo sapiens) (P04637 whole entry, looked up): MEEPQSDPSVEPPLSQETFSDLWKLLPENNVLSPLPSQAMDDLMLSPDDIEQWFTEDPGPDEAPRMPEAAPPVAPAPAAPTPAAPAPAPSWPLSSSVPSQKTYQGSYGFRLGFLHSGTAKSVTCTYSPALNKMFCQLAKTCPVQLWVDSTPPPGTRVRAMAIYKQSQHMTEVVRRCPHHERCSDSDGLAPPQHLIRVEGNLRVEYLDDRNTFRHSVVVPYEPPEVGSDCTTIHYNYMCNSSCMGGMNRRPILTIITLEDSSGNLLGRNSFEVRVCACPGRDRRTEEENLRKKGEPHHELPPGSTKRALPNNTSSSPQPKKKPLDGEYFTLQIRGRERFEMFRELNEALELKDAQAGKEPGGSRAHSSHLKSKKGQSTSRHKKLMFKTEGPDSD

SMILES	AC50 [1]	AC50 [2]	AC50 [3]	AC50 [4]	AC50 [5]	AC50 [6]	AC50 [7]	AC50 [8]	outcome [1]	outcome [3]	outcome [5]	outcome [7]	outcome [2]	outcome [4]	outcome [8]	outcome [6]
Cc1cc(O)c2c(c1)O[C@@]1(C)CC[C@H]3C(C)(C)CCCC34CO[C@@H]2[C@H]41 (stereo partly specified)	31 µM (active)	44.2 µM (active)	34.3 µM (active)	43.7 µM (active)	29.6 µM (active)	30.6 µM (active)	20.8 µM (active)	43.4 µM (active)								
Nc1nc(Cl)nc2c1ncn2[C@@H]1O[C@H](CO)[C@@H](O)[C@@H]1F		0.119 µM (active)		0.117 µM (active)		0.112 µM (active)		0.155 µM (active)	inactive	inactive	inactive	inactive				
C=CC[C@@H]1/C=C(\C)C[C@H](C)C[C@H](OC)[C@H]2O[C@@](O)(C(=O)C(=O)N3CCCC[C@H]3C(=O)O[C@H](/C(C)=C/[C@@H]3CC[C@@H](O)[C@H](OC)C3)[C@H](C)[C@@H](O)CC1=O)[C@H](C)C[C@@H]2OC	36.5 µM (active)				35.9 µM (active)	36.8 µM (active)	40.5 µM (active)			inactive			inactive	inactive	inactive	
CN1[C@@H](CC(=O)c2ccccc2)CCC[C@H]1C[C@H](O)c1ccccc1									inactive	inactive	inactive	inactive	inactive	inactive	inactive	inactive
O=S(=O)(O)Oc1ccc(C(c2ccc(OS(=O)(=O)O)cc2)c2ccccn2)cc1									inactive	inactive	inactive	inactive	inactive	inactive	inactive	inactive
Cc1cc(N)c2ccccc2[n+]1CCCCCCCCCC[n+]1c(C)cc(N)c2ccccc21									inactive	inactive	inactive	inactive	inactive	inactive	inactive	inactive
Nc1cc(S(=O)(=O)O)cc2cc(S(=O)(=O)O)cc(O)c12									inactive	inactive	inactive	inactive	inactive	inactive	inactive	inactive
C[C@@H]1CN(CCCn2c3ccccc3c3ccccc32)C[C@H](C)N1					28.9 µM (active)				inactive	inactive		inactive	inactive	inactive	inactive	inactive
COc1cc(-c2ccc(-[n+]3nc(-c4ccccc4)nn3-c3ccc([N+](=O)[O-])cc3)c(OC)c2)ccc1-[n+]1nc(-c2ccccc2)nn1-c1ccc([N+](=O)[O-])cc1	13 µM (active)	19.1 µM (active)	21.3 µM (active)	36.5 µM (active)	11.4 µM (active)	21.7 µM (active)	17.6 µM (active)	18 µM (active)								
O=C1NCN(c2ccccc2)C12CCN(CCCC(c1ccc(F)cc1)c1ccc(F)cc1)CC2	37.3 µM (active)	39.1 µM (active)	35.9 µM (active)	42.2 µM (active)	23 µM (active)	45 µM (active)	35.1 µM (active)	26.7 µM (active)								
CCCCC(CC)CN=C(N)NC(N)=NCCCCCCN=C(N)NC(N)=NCC(CC)CCCC (stereo unspecified)	32 µM (active)	24.1 µM (active)	36.8 µM (active)	33.9 µM (active)	29.4 µM (active)	37.3 µM (active)	31.6 µM (active)	27.9 µM (active)								
C(=C\c1ccccc1)/CN1CCN(C(c2ccccc2)c2ccccc2)CC1									inactive	inactive	inactive	inactive	inactive	inactive	inactive	inactive
O=[N+]([O-])c1ccc(O)c2ncccc12					23 µM (active)				inactive	inactive		inactive	inactive	inactive	inactive	inactive
CC(C)[C@@H]1CC[C@@H](C)C[C@H]1OC(=O)c1ccccc1O			37.3 µM (active)						inactive		inactive	inactive	inactive	inactive	inactive	inactive
O=C(CCS)OCC(COC(=O)CCS)(COC(=O)CCS)COC(=O)CCS				15.7 µM (active)					inactive	inactive	inactive	inactive	inactive		inactive	inactive
CCc1cccc(CC)c1NC(=O)CN(CC(=O)O)CC(=O)O									inactive	inactive	inactive	inactive	inactive	inactive	inactive	inactive
O=C1c2ccccc2C(=O)C1c1ccc2ccccc2n1									inactive	inactive	inactive	inactive	inactive	inactive	inactive	inactive
Oc1c(Br)cc(Br)c2cccnc12		5.02 µM (active)			7.62 µM (active)				inactive	inactive		inactive		inactive	inactive	inactive
COc1c(Br)cc(Br)c(C)c1Br									inactive	inactive	inactive	inactive	inactive	inactive	inactive	inactive
CC(=O)O[C@H]1CC[C@@]2(C)C(=CC[C@H]3[C@@H]4CC[C@H](C(C)=O)[C@@]4(C)CC[C@@H]32)C1									inactive	inactive	inactive	inactive	inactive	inactive	inactive	inactive
O=C(NOCC1CC1)c1ccc(F)c(F)c1Nc1ccc(I)cc1Cl		7.89 µM (active)	23 µM (active)	23.9 µM (active)	23 µM (active)	20.5 µM (active)	19.7 µM (active)	30.5 µM (active)	inactive							

SMILES	AC50 [1]	AC50 [2]	AC50 [3]	AC50 [4]	AC50 [5]	AC50 [6]	AC50 [7]	AC50 [8]	outcome [1]	outcome [3]	outcome [5]	outcome [7]	outcome [2]	outcome [4]	outcome [8]	outcome [6]
CO[C@@]12[C@H](COC(N)=O)C3=C(C(=O)C(C)=C(N)C3=O)N1C[C@@H]1N[C@@H]12	33.2 µM (active)	7.59 µM (active)	29.5 µM (active)	3.24 µM (active)		6.3 µM (active)	34.4 µM (active)	20.8 µM (active)			inactive					
Cc1ccccn1									inactive	inactive	inactive	inactive	inactive	inactive	inactive	inactive
CSc1nc2cc(Oc3cccc(Cl)c3Cl)c(Cl)cc2[nH]1	14.5 µM (active)	33.3 µM (active)	22.6 µM (active)	33.9 µM (active)	33.2 µM (active)			20.5 µM (active)				inactive				inactive
CN(Cc1cc(Br)cc(Br)c1N)C1CCCCC1			39.5 µM (active)						inactive		inactive	inactive	inactive	inactive	inactive	inactive
OCCN1CCN(CCCN2c3ccccc3Sc3ccc(C(F)(F)F)cc32)CC1					33.5 µM (active)			40.9 µM (active)	inactive	inactive		inactive	inactive	inactive		inactive
Oc1c(Cl)cc(Cl)c2cccnc12		7.4 µM (active)		7.23 µM (active)	7.77 µM (active)	7.4 µM (active)		6.25 µM (active)	inactive	inactive		inactive				
O=C(CC(=O)C(F)(F)F)c1ccccc1			76.4 µM (active)						inactive		inactive	inactive	inactive	inactive	inactive	inactive
O=C1C(c2[nH]c3ccccc3c2O)=Nc2ccccc21									inactive	inactive	inactive	inactive	inactive	inactive	inactive	inactive
Cc1ccc(O)c(O)c1	40.8 µM (active)		41.5 µM (active)		41 µM (active)	66 µM (active)	42 µM (active)						inactive	inactive	inactive	
CCN(CC)CCCN(c1ccccc1)C1Cc2ccccc2C1	9.12 µM (active)	23.3 µM (active)	26.6 µM (active)	36.3 µM (active)	2.11 µM (active)	36.7 µM (active)	30.6 µM (active)	23 µM (active)								
Cc1ccc(-n2nc(C(C)(C)C)cc2NC(=O)Nc2ccc(OCCN3CCOCC3)c3ccccc23)cc1									inactive	inactive	inactive	inactive	inactive	inactive	inactive	inactive
NC(=O)Nc1ccc(Cl)c(Cl)c1									inactive	inactive	inactive	inactive	inactive	inactive	inactive	inactive
Cc1c(C)n(CCN(C)C)c2ccc(C(=O)OCCN(C)C)cc12								40.2 µM (active)	inactive	inactive	inactive	inactive	inactive	inactive		inactive
CC(C)NCC1CCc2cc(CO)c([N+](=O)[O-])cc2N1 (stereo unspecified)									inactive	inactive	inactive	inactive	inactive	inactive	inactive	inactive
CCCCC(CC)CN1CN(CC(CC)CCCC)CC(C)(N)C1 (stereo unspecified)									inactive	inactive	inactive	inactive	inactive	inactive	inactive	inactive
C=CCNC1=C2C[C@@H](C)C[C@H](OC)[C@H](O)[C@@H](C)/C=C(\C)[C@H](OC(N)=O)[C@@H](OC)/C=C\C=C(/C)C(=O)NC(=CC1=O)C2=O		0.189 µM (active)		0.19 µM (active)		0.183 µM (active)		0.147 µM (active)	inactive	inactive	inactive	inactive				
CSc1ccc(/C=C2/C(C)=C(CC(=O)O)c3cc(F)ccc32)cc1	22.4 µM (active)		41.1 µM (active)		23.1 µM (active)	19.7 µM (active)	36.4 µM (active)						inactive	inactive	inactive	
CC1(C)S[C@@H]2[C@H](NC(=O)C(C(=O)O)c3ccccc3)C(=O)N2[C@H]1C(=O)O (stereo partly specified)									inactive	inactive	inactive	inactive	inactive	inactive	inactive	inactive
C=C1/C(=C\C=C2/CCC[C@]3(C)[C@@H]([C@H](C)CCCC(C)C)CC[C@@H]23)C[C@@H](O)C[C@@H]1O		20.7 µM (active)	37.1 µM (active)	40 µM (active)					inactive		inactive	inactive			inactive	inactive
O=C(N/N=C/c1ccccc1O)c1ccncc1					8.16 µM (active)				inactive	inactive		inactive	inactive	inactive	inactive	inactive
O=C(Nc1ccc(S(=O)(=O)N2CCOCC2)cc1)c1cc(Cl)ccc1NS(=O)(=O)c1ccc(Cl)s1					22 µM (active)	21.7 µM (active)		36.5 µM (active)	inactive	inactive		inactive	inactive	inactive		

Reference: PubChem BioAssay (EPA / NIEHS)
